Screening data from PubChem.
Shown is part of a subset that was picked to be rich in hits.
SARS PLpro yeast: blocks SARS-CoV papain-like protease in a yeast assay. S. cerevisiae expressing SARS-CoV PLpro, growth rescue. Potency, µM (series often up to 32.9 µM), usual class: activators. actives 0.19% (n = 330,000); calls by dose curve; also: nearly all actives have a fitted effect of over 55% in size
Shiga inhibitor: blocks Shiga toxin action in Vero cells; inhibition, % at 38.7 µM; Vero cells, Shiga toxin protein synthesis inhibition reporter; actives 9.2% (n = 290,000); in the data active = inhibition mostly above about 28%, no sharp cut-off; inactive = mostly below about 43%
Tb PYK inh: inhibitors of Trypanosoma brucei pyruvate kinase. Q57TT1. TbPYK enzyme, Kinase-Glo Plus ATP luminescence, 45 min. Potency, µM (titrated, usually from 76.8 µM), hits mostly inhibitors. actives 0.12% (n = 410,000). AID 624173; also: nearly all actives have a fitted effect of over 50% in size
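Glycolytic pyruvate kinase of T. brucei was incubated with substrate, test compound and 130 uM ADP for 45 minutes at room temperature. Luminescent Kinase-Glo Plus signal was measured after 10 minutes.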
NS1 inh: influenza NS1 inhibition | Potency, µM (doses to about 46.1 µM) | actives 0.4% (n = 270,000) | AID 2326; calls by dose curve; also: actives are rising curves; nearly all actives have a fitted effect of over 50% in size
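Recovery from NS1-induced slow growth read by OD600 in budding yeast switched to galactose assay medium (pH 6.0, -URA) at 1:100 dilution. Compound 23 nl per well; the matching strain lacking NS1 serves as control.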
LmPK inh: LmPK (Leishmania mexicana) enzyme inhibition; Q27686; purified LmPK, Kinase-Glo ATP luminescence, 1 h; Potency, µM (highest dose often 57.5 µM), hits mostly inhibitors; actives 0.37% (n = 290,000)
Target sequence (Q27686 whole entry, looked up): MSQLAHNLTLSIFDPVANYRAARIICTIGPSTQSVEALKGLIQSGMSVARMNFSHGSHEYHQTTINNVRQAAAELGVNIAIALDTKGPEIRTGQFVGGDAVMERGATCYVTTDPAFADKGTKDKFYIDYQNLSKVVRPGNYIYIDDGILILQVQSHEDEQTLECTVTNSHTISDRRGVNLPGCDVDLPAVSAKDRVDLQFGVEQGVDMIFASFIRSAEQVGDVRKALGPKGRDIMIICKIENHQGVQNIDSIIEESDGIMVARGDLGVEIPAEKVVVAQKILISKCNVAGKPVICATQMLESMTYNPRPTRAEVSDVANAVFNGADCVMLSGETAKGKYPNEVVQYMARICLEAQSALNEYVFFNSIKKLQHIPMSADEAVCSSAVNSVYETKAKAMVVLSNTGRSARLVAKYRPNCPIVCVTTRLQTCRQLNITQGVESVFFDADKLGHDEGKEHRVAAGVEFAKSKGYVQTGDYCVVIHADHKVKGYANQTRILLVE
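Screened at intermediate enzyme activity to detect both inhibitors and activators: LmPK at 0.1 nM, with a 0.5 nM enzyme column as activation reference. PEP 0.5 mM, ADP 0.1 mM; ATP detected by luminescence after 1 h.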
Cycloheximide cs: affects cycloheximide protein synthesis inhibition readout, counter-screen; max response, %; cell reporter, cycloheximide protein synthesis inhibition counterscreen; AID 2314; actives 12% (n = 300,000); in the data active = max response mostly above about 13%, no sharp cut-off; inactive = mostly below about 14%; also: read at 38.3 µM for the half of the compounds with a filed dose
Each line names hits and unclear results; the compound was inactive in the other large screens. Unless noted, calls follow the shape of the dose curve; as a rule, active = well fitted curve in the direction sought with a large enough effect; inconclusive = small, poorly fitted or top-dose-only effect, or another doubt; inactive = no such curve, though single readings can be large; an effect the other way counts as inactive or inconclusive.

COc1ccc(/C=C/C(=O)c2c(OC)cc(O)cc2OC)cc1	Shiga inhibitor 65.2, Cycloheximide cs 36.2 (no result: SARS PLpro yeast, Tb PYK inh, NS1 inh, LmPK inh)
O=C(Cc1ccccc1F)Nc1nc(-c2cccnc2)cs1	none
c1ccn2c(SCc3ccc4c(c3)OCO4)nnc2c1	Shiga inhibitor 114, Cycloheximide cs 40
Cc1ccc(/C(N)=N/OC(=O)COc2ccccc2Cl)cc1	Cycloheximide cs 39
O=C(COc1ccccc1Cl)NC(=S)Nc1ccc(CN2CCOCC2)cc1	none
COC(=O)N1C(=O)[C@@](c2ccccc2)(C2CCCC2)N1C(=O)OC	Cycloheximide cs 18 (no result: SARS PLpro yeast)
COc1ccc(NC(=O)CN(Cc2ccccc2)S(=O)(=O)c2ccc3nc(C)sc3c2)cc1	none (no result: SARS PLpro yeast, Shiga inhibitor, NS1 inh, LmPK inh, Cycloheximide cs)
CCCOc1cccc(C(=O)Nc2cccc3ncccc23)c1	none
CCCCCCCCNC(=O)/C(C#N)=C/c1ccc2c(c1)OCCO2	none
COc1cc(C2NC(=S)NC(c3ccccc3)=C2C(C)=O)ccc1O (centres undefined)	none
O=C(OCc1ccccc1)N1CCC2CC1c1ccc(/C=C/CCCCl)cc12 (centres undefined)	none (no result: SARS PLpro yeast, Shiga inhibitor, NS1 inh, LmPK inh, Cycloheximide cs)
CCCC(=O)Nc1ccc(-c2csc(N/N=C\c3ccncc3)n2)cc1	Tb PYK inh inconclusive, Cycloheximide cs 31
CCOc1ccc2nc(NC(=O)CSc3ccc(Cl)cc3)sc2c1	none
Oc1c(/C=C/C=C/C=Nc2ccccc2)sc(=S)n1Cc1ccccc1	Shiga inhibitor 71.9, Cycloheximide cs 25.2
COc1ccccc1-c1cc(-c2ccc(C)cc2)nc(SCc2nnc(-c3ccccc3)o2)c1C#N	none
Cc1ccc(NC(=O)C2C(=O)N(C)c3ccccc32)cc1 (centres undefined)	Cycloheximide cs 19
C=C(C)C1CC=C(C)/C(=N/NC(=O)c2cccc([N+](=O)[O-])c2)C1 (centres undefined)	none
CCCn1c(C)cc(C(=O)COC(=O)c2ccc[nH]c2=O)c1C	Shiga inhibitor 45, Cycloheximide cs 29
CCCC[C@]12Cc3c(ccc4ccccc34)C(O1)C1=C(O2)C(=O)c2ccccc2C1=O	NS1 inh inconclusive (no result: Tb PYK inh)
CC1=N/C(=C\c2ccccc2Cl)C(=O)O1	none (no result: SARS PLpro yeast, Shiga inhibitor, NS1 inh, LmPK inh, Cycloheximide cs)
c1ccc2oc(NC3=NCN(C4CCCCC4)CN3)nc2c1	Cycloheximide cs 20
Cc1cc(OCc2cc(C(=O)N(C)C3CCOC3)no2)cc(C)c1Cl (centres undefined)	Shiga inhibitor 78, Cycloheximide cs 49
CC1Cc2cc(S(=O)(=O)NCc3ccccc3)ccc2N1C(=O)C1CC1 (centres undefined)	Cycloheximide cs 26
CCC/C(=N\NC(=O)c1ccc(CSc2nncn2C)cc1)c1ccccc1	SARS PLpro yeast inconclusive, NS1 inh inconclusive
CCCn1c(C)cc(C(=O)COC(=O)c2ccc(Cl)c(S(=O)(=O)N3CCCC3)c2)c1C	Shiga inhibitor 142, Cycloheximide cs 31
c1ccc(CN2CCN(c3nc4ccccc4s3)CC2)cc1	Shiga inhibitor 96, Cycloheximide cs 53
O=C(CSc1ccc(-c2cccnc2)nn1)Nc1ccc(F)cc1	none
Cc1ccccc1N1CC(C(=O)Nc2ccncc2)CC1=O (centres undefined)	none (no result: Shiga inhibitor, NS1 inh, LmPK inh, Cycloheximide cs)
CCCCn1c(O)c(/C=C/C=C/C=Nc2ccccc2)sc1=S	none (no result: NS1 inh)
Clc1ccc(-c2nc3ccccc3nc2-c2ccccc2)cc1	none
O=C(Nc1ccsn1)c1ccc(Cl)cc1Cl	Shiga inhibitor 46.8, Cycloheximide cs 41.3
O=C(CN1C(=O)c2ccccc2C1=O)NCc1ccccn1	none
Cc1ccccc1S(=O)(=O)O[C@@H]1NS(=O)(=O)c2ccccc21	none (no result: SARS PLpro yeast, Shiga inhibitor, Tb PYK inh, LmPK inh, Cycloheximide cs)
CCS(=O)(=O)NCCc1csc(-c2ccccc2)n1	Shiga inhibitor 70.5, Cycloheximide cs 57.0
C(=N\NC1=Nc2cccc3cccc1c23)/c1ccccc1	Shiga inhibitor 42.7, Cycloheximide cs 86.8
COc1ccc(NC(=O)CSc2nc(N)c3cc4c(nc3n2)CCCC4)c(OC)c1	none
